This passage reports outcome and AC50 results from PubChem BioAssay (EPA / NIEHS).

Calls of active or inactive are those of the source. How the source made its calls: active means hit-call score of the fitted dose curve at least 0.9, where 1 is the maximum; inactive means score below 0.9.

Assay [1] is described as follows: ATG_GLI_CIS: Attagene CIS-FACTORIAL HepG2 Assay for human Zinc Finger Protein GLI1 (AID 2282945). Conditions: HepG2, Attagene cis-factorial reporter mRNA, GLI element; actives raise or lower the signal. Put shortly:
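HepG2 cells transiently transfected with cis-promoter multiplexed reporter units report endogenous transcription factor activity. After 24 h chemical exposure, reporter mRNA was quantified by RT-PCR, 6-FAM labelling, HpaI digestion and capillary electrophoresis, with bidirectional fitting against DMSO.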

The target of assay [2] is Bile acid receptor (Homo sapiens) (UniProt Q96RI1). Description: ATG_IR1_CIS: Attagene CIS-FACTORIAL HepG2 Assay for human Nuclear Receptor Subfamily 1 Group H Member 4 (NR1H4), IR1 submotif (AID 2282946). Conditions: IR1 reporter transcription, actives raise or lower the signal. Put shortly: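 Transient MRTU transfection, HepG2; 24 h dosing; RNA → RT-PCR → 6-FAM primer extension → HpaI digest → capillary electrophoresis fluorescence. Gain/loss of signal fitted relative to DMSO.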
Chain of Bile acid receptor (Homo sapiens) (Q96RI1 whole entry, looked up): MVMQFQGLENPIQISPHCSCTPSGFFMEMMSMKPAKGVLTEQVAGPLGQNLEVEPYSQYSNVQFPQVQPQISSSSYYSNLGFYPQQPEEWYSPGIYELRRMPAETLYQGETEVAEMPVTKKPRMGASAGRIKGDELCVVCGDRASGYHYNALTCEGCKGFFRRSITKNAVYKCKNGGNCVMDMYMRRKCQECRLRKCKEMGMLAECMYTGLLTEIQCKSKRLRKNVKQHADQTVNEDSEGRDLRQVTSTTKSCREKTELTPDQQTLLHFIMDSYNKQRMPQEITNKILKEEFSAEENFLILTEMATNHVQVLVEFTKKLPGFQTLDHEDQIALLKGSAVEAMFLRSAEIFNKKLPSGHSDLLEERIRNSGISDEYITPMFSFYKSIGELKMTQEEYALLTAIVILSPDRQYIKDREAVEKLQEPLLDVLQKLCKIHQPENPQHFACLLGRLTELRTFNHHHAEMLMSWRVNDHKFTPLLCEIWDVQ

A short description of assay [3]: ATG_ISRE_CIS: Attagene CIS-FACTORIAL HepG2 Assay for human Interferon Regulatory Factor 1 (IRF1) binding to an Interferon-Stimulated Response Element (ISRE) (AID 2282948). The following applies: HepG2 ISRE cis-reporter (Attagene), mRNA transcription readout; actives raise or lower the signal. Put shortly: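 Transiently transfected HepG2 cells carrying cis-element reporter units, dosed 24 hours. Reporter mRNA quantified by RT-PCR, fluorescent primer extension, HpaI digestion and capillary electrophoresis. Bidirectional fitting relative to DMSO.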

Assay [4] can be described thus: ATG_M_32_CIS: Attagene CIS-FACTORIAL HepG2 Assay for M32 Transcription Factor (Internal Marker) (AID 2282949).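 Further: background control marker of the multiplexed CIS panel rather than a real target.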 Conditions: HepG2 Attagene cis-factorial M32 reporter, mRNA; actives raise or lower the signal. An outline of the steps:
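HepG2 cells transiently transfected with multiplexed cis-regulated reporter units, dosed 24 h. Reporter mRNA quantified by RT-PCR, 6-FAM labelling, HpaI digestion and capillary electrophoresis; bidirectional fit vs DMSO.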

The nature of assay [5]: ATG_M_06_CIS: Attagene CIS-FACTORIAL HepG2 Assay for M06 Transcription Factor (Internal Marker) (AID 2282950). Conditions: HepG2 Attagene CIS-FACTORIAL M06 internal marker reporter; actives raise or lower the signal. Put shortly:
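HepG2 cells transiently transfected with cis-regulated multiple reporter transcription units were exposed to chemical for 24 h; reporter mRNA was quantified by RT-PCR, 6-FAM primer labelling, HpaI digestion and capillary electrophoresis, fitted bidirectionally against DMSO.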

In assay [6] the target is Hypoxia-inducible factor 1-alpha (Homo sapiens) (UniProt Q16665). Description: ATG_HIF1a_CIS: Attagene CIS-FACTORIAL HepG2 Assay for human Hypoxia Inducible Factor 1 (HIF1A) (AID 2282951). Conditions: HepG2 Attagene cis-factorial HIF1a reporter transcription; actives raise or lower the signal. Put shortly:
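Endogenous-TF cis reporter readout, human HepG2 cells, 24 h incubation; mRNA detected via RT-PCR and capillary electrophoresis fluorescence; DMSO-normalised bidirectional fitting.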

For assay [7], the target named is Hepatocyte nuclear factor 6 (Homo sapiens) (UniProt Q9UBC0). Description: ATG_HNF6_CIS: Attagene CIS-FACTORIAL HepG2 Assay for human Hepatocyte Nuclear Factor 6 (HNF6) (AID 2282952). The following applies: HepG2 Attagene cis-factorial HNF6 reporter transcription; actives raise or lower the signal. An outline of the steps: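 Multiplexed mRNA reporter assay in transfected HepG2; 24 h dosing; RT-PCR plus capillary electrophoresis fluorescence; DMSO-referenced bidirectional curve fitting.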
Chain of Hepatocyte nuclear factor 6 (Homo sapiens) (Q9UBC0 whole entry, looked up): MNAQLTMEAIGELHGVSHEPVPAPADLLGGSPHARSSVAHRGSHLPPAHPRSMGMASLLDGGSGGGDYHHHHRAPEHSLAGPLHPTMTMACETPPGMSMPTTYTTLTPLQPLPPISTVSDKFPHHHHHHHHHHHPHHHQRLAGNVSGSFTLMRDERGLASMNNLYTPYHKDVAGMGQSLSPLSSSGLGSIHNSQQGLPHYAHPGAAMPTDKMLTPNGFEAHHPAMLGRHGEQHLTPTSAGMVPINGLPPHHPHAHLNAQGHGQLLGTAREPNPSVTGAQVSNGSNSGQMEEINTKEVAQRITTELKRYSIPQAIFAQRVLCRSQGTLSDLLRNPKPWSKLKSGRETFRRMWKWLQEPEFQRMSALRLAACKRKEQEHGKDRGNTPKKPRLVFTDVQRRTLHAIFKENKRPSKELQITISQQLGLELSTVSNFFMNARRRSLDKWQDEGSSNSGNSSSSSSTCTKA

Assay [8] concerns the target Heat shock factor protein 1 (Homo sapiens) (UniProt Q00613). Put plainly: ATG_HSE_CIS: Attagene CIS-FACTORIAL HepG2 Assay for human Heat Shock Transcription Factor 1 (HSE) (AID 2282953). The following applies: HepG2 HSE cis-reporter, Attagene RNA transcription; actives raise or lower the signal. An outline of the steps: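 HepG2 cells transiently transfected with multiple reporter transcription units under cis-regulatory promoter control, measuring endogenous transcription factor activity. After 24 h chemical exposure, reporter mRNA quantified by RT-PCR, fluorescent labelling, HpaI digestion and capillary electrophoresis; bidirectional fit versus DMSO.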

The nature of assay [9]: ATG_MRE_CIS: Attagene CIS-FACTORIAL HepG2 Assay for human Metal Responsive Element (MRE) (AID 2282954). Conditions: HepG2 MRE cis-reporter transcription, Attagene multiplex; actives raise or lower the signal. An outline of the steps:
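Step one: transfect HepG2 with cis-regulated reporter units. Step two: dose 24 h. Step three: isolate RNA, RT-PCR, 6-FAM label, HpaI digest, capillary electrophoresis. Fit bidirectionally to DMSO.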

Assay [10] can be described thus: ATG_PBREM_CIS: Attagene CIS-FACTORIAL HepG2 Assay for human Phenobarbital-responsive Enhancer Module (PBREM) (AID 2282955). The following applies: HepG2 PBREM cis-reporter, Attagene multiplexed transcription; actives raise or lower the signal. Put shortly:
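Readout: reporter mRNA, fluorescent RT-PCR fragments separated by capillary electrophoresis. System: HepG2 transiently transfected with cis-regulated reporter units. Exposure: 24 h. Analysis: bidirectional, DMSO baseline.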

The target in assay [11] is Paired box protein Pax-6 (Homo sapiens) (UniProt P26367). Put plainly: ATG_Pax6_CIS: Attagene CIS-FACTORIAL HepG2 Assay for human Paired Box 6 (PAX6) (AID 2282956). Conditions: HepG2 CIS-FACTORIAL PAX6 reporter transcription, RNA readout; actives raise or lower the signal. An outline of the steps: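 HepG2 cells transiently transfected with cis-promoter-driven multiplexed reporter units sensing endogenous transcription factor activity; 24 h chemical exposure. Reporter mRNA quantified by RT-PCR, 6-FAM labelling, HpaI digestion and capillary electrophoresis; bidirectional fit versus DMSO baseline.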
Chain of Paired box protein Pax-6 (Homo sapiens) (P26367 whole entry, looked up): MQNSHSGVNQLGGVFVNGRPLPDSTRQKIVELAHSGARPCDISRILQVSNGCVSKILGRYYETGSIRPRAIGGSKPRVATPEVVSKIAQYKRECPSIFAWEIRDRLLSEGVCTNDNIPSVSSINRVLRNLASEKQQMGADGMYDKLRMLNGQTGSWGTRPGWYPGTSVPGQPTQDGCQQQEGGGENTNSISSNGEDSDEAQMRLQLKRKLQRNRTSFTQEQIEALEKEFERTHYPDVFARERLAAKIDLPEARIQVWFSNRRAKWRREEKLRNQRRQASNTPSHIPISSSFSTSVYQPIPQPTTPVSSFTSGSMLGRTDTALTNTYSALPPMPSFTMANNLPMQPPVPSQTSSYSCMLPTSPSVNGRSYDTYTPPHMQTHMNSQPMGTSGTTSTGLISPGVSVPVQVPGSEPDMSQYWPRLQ

Assay [12] can be described thus: ATG_PXRE_CIS: Attagene CIS-FACTORIAL HepG2 Assay for human Pregnane X Receptor Element (PXRE) (AID 2282957). The following applies: HepG2 Attagene CIS-FACTORIAL PXRE reporter, mRNA; actives raise or lower the signal. An outline of the steps: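 Cells: HepG2, transiently transfected reporter units under cis promoter control. Exposure: 24 h. Detection: reporter mRNA via RT-PCR/CE fluorescence; bidirectional fitting, DMSO-referenced.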

Assay [13] is described as follows: ATG_RORE_CIS: Attagene CIS-FACTORIAL HepG2 Assay for human RAR-related Orphan Receptor Element (RORE) (AID 2282959). The following applies: HepG2 Attagene cis-factorial RORE reporter, mRNA; actives raise or lower the signal. An outline of the steps:
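Measured here: transcript induction of a cis-regulated reporter in HepG2 cells transiently transfected via FuGene 6. After 24 h, RNA was processed by RT-PCR and fluorescent capillary electrophoresis; DMSO defined baseline activity.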

Assay [14] can be described thus: ATG_Sox_CIS: Attagene CIS-FACTORIAL HepG2 Assay for human SRY-box transcription factor (SOX) (AID 2282960). Conditions: HepG2 Attagene cis-factorial SOX reporter, mRNA; actives raise or lower the signal. Put shortly:
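Using transiently transfected HepG2 cells, reporter transcription driven by cis elements was assessed 24 h after dosing. Signal was fluorescence of capillary-separated RT-PCR products, with DMSO defining baseline activity.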

The target in assay [15] is Transcription factor Sp1 (Homo sapiens) (UniProt P08047). Description: ATG_Sp1_CIS: Attagene CIS-FACTORIAL HepG2 Assay for human Specificity Protein 1 (Sp1) (AID 2282961). The following applies: HepG2 Sp1 cis-reporter transcription, actives raise or lower the signal. Put shortly: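 After transient transfection of HepG2 cells with cis-promoter reporter units and 24 h chemical treatment, reporter transcripts were quantified by RT-PCR and capillary electrophoresis fluorescence. Gain- and loss-of-signal fitted against DMSO.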
Chain of Transcription factor Sp1 (Homo sapiens) (P08047 whole entry, looked up): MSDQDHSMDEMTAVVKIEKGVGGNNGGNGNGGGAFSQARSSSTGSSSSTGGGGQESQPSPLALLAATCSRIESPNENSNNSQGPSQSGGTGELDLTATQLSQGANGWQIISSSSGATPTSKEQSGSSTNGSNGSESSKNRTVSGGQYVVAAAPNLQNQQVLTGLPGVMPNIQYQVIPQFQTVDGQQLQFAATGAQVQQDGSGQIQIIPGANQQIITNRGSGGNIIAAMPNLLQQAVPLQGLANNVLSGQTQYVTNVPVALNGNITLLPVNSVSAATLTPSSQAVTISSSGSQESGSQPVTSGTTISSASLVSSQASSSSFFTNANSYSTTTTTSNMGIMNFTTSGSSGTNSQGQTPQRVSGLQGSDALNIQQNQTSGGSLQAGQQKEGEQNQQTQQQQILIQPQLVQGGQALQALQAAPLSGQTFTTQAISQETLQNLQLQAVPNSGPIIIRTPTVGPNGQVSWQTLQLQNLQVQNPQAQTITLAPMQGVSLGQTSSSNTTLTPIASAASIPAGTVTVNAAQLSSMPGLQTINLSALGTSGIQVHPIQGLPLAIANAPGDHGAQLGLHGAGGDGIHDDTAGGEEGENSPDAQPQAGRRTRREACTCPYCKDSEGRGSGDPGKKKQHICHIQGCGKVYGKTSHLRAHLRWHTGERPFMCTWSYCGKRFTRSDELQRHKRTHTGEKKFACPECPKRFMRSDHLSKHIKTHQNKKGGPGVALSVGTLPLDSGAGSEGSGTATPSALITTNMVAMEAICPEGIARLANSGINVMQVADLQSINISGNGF

The nature of assay [16]: ATG_SREBP_CIS: Attagene CIS-FACTORIAL HepG2 Assay for human Sterol Regulatory Element Binding (SREBP) (AID 2282962). The following applies: HepG2 Attagene cis-factorial SREBP reporter, mRNA; actives raise or lower the signal. An outline of the steps:
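HepG2 cells transiently transfected with multiplexed cis-promoter reporter units sensing endogenous transcription factors; reporter mRNA measured 24 h after dosing by RT-PCR, 6-FAM labeling, HpaI digestion and capillary electrophoresis. Bidirectional fit versus DMSO.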

In assay [17] the target is Signal transducer and activator of transcription 3 (Homo sapiens) (UniProt P40763). Description: ATG_STAT3_CIS: Attagene CIS-FACTORIAL HepG2 Assay for human Signal Transducer and Activator of Transcription 3 (STAT3) (AID 2282963). The following applies: HepG2, Attagene cis-factorial STAT3 reporter transcription; actives raise or lower the signal. Put shortly:
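Transcript-level reporter assay. HepG2 transient MRTU transfection, 24 h exposure, fluorescence detection after RT-PCR and CE; DMSO baseline.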

A short description of assay [18]: ATG_TA_CIS: Attagene CIS-FACTORIAL HepG2 Assay for human TA Basal Promoter (AID 2282964). Conditions: HepG2 Attagene CIS-factorial TA basal promoter reporter; actives raise or lower the signal. An outline of the steps:
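HepG2 cells transiently transfected with multiplexed cis-promoter reporter units, dosed 24 h. Reporter mRNA measured by RT-PCR, 6-FAM labelling, HpaI digestion and capillary electrophoresis; bidirectional fit versus DMSO baseline, serving as background control.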

A short description of assay [19]: ATG_GRE_CIS: Attagene CIS-FACTORIAL HepG2 Assay for human Glucocorticoid Response Elements (GRE) (AID 2282947). The following applies: HepG2 GRE cis-reporter, Attagene multiplex mRNA; actives raise or lower the signal. An outline of the steps:
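Following 24 h chemical exposure of transiently transfected HepG2 cells, total RNA was reverse-transcribed and reporter cDNA amplified, fluorescently labelled and sized by capillary electrophoresis. Signal gain or loss was fitted relative to DMSO vehicle.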

Assay [20] in a line: ATG_PPRE_CIS: Attagene CIS-FACTORIAL HepG2 Assay for human Peroxisome Proliferator-activated Response Element (PPRE) (AID 2282958). Conditions: HepG2 PPRE cis-element reporter, Attagene transcription factor profiling; actives raise or lower the signal. An outline of the steps: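 After human HepG2 hepatoma cells were transiently transfected with cis-promoter reporter constructs, they were exposed to test chemicals for 24 hours. Reporter RNA was then reverse-transcribed, PCR-amplified, FAM-labeled, HpaI-digested and quantified by capillary electrophoresis.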

Chain of Heat shock factor protein 1 (Homo sapiens) (Q00613 whole entry, looked up): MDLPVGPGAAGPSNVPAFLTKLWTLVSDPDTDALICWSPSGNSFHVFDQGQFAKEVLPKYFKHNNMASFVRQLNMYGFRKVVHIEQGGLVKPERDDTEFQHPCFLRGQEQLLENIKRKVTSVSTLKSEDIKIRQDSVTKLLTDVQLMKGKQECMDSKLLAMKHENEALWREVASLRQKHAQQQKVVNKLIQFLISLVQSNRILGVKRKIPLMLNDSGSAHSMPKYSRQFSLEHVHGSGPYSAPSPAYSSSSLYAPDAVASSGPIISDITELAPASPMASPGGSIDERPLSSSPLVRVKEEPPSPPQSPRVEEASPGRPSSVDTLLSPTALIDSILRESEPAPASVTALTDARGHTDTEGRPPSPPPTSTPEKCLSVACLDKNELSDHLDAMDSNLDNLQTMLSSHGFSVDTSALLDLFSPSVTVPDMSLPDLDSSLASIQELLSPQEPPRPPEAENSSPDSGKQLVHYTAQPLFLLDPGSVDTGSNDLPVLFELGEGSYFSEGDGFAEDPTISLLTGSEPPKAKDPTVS
Chain of Signal transducer and activator of transcription 3 (Homo sapiens) (P40763 whole entry, looked up): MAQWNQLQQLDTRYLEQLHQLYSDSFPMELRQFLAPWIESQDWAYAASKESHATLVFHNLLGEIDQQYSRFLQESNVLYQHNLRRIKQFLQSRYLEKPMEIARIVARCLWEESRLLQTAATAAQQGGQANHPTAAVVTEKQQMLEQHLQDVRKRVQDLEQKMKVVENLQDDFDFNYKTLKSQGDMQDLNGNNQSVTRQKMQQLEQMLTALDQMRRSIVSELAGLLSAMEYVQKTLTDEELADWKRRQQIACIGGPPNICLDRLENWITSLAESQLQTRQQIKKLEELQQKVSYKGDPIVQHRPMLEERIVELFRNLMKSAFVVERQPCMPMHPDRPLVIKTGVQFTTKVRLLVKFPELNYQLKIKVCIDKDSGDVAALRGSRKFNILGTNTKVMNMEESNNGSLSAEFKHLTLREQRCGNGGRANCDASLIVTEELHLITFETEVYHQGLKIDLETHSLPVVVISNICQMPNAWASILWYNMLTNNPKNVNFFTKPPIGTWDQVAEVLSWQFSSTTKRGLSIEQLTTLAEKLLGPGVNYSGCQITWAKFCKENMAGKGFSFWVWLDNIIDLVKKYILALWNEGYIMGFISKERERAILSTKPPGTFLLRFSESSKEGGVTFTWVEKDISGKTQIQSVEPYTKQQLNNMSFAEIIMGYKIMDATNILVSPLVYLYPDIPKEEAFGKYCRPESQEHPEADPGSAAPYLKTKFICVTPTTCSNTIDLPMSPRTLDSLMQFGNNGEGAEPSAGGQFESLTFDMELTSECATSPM
Chain of Hypoxia-inducible factor 1-alpha (Homo sapiens) (Q16665 whole entry, looked up): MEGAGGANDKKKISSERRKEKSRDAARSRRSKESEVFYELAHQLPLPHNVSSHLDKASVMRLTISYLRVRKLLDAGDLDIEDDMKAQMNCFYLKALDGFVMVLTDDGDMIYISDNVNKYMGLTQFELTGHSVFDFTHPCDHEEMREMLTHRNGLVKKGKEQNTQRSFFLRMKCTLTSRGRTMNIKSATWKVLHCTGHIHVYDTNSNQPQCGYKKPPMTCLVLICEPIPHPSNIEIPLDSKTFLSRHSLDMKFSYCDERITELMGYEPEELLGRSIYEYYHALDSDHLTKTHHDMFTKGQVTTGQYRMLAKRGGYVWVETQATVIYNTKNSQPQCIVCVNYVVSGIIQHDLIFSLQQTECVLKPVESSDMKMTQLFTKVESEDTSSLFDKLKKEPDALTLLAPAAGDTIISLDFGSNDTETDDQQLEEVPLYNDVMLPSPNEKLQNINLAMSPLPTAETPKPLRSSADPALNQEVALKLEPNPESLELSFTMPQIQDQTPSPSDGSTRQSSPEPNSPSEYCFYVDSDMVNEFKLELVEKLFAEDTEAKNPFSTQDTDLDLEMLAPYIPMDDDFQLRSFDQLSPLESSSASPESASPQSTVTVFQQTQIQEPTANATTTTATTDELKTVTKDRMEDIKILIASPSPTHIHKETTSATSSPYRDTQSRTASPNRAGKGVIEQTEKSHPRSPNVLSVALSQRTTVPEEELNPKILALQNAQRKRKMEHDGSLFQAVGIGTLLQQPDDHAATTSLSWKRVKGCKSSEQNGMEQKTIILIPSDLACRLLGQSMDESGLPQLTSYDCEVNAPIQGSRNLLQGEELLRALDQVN

Regarding `CN(C)C=O`, the compound was called inactive in assay [1], in assay [2], in [3], in assay [4], in assay [5] and in [6]. Moreover, the call in assay [7], in assay [8], in [9], in assay [10], in assay [11] and in assay [12] was inactive. Further, the compound was called inactive in [13], in assay [14], in [15], in assay [16], in assay [17] and in [18].
Consider `CCCCCCCCCCCCCCCS(=O)(=O)Oc1ccccc1`, for which the call in assay [1], in assay [2], in [19], in assay [3], in assay [4] and in assay [6] was inactive. The outcome in assay [7], in assay [8], in [9], in assay [10], in [11] and in assay [13] was inactive. The outcome in assay [14], in assay [15], in [16], in [17] and in assay [18] was inactive. For the same compound, in [12], the AC50 (commonly the concentration at which the activity in the assay is half-maximal) is 0.778 µM (active).
As for `CN1CCC[C@H]1c1cccnc1`, the result in assay [1], in assay [3], in [4], in assay [5], in [7] and in [9] was inactive. Besides, the outcome in assay [10], in [11], in assay [12], in [13], in [14] and in [15] was inactive. Further, the compound was called inactive in assay [16], in [17] and in assay [18].
As for `FC(F)(I)C(F)(F)C(F)(F)C(F)(F)C(F)(F)C(F)(F)I`, the result in [1], in assay [2], in [3], in [4], in assay [6] and in [7] was inactive. Further, the outcome in [8], in [9], in assay [10], in assay [12], in [20] and in assay [13] was inactive. Moreover, the result in assay [14], in [15], in assay [16] and in assay [17] was inactive. The AC50 in [19] is 18.1 µM (active); in [11], 16 µM (active); in assay [18], 16 µM (active).
